A selection: hits, their analogues and other compounds. The true share with any hit is near 15%.
Pf growth 96h: Primary qHTS for delayed death inhibitors of the malarial parasite plastid, 96 hour incubation; Potency, µM (titrated, usually from 28.7 µM), without a hit: at the highest dose activity change, negative = inhibition, hits mostly inhibitors; P. falciparum luciferase reporter growth, 96 h; 320,000 compounds, 6.9% hits; AID 504834, 2011; also: potency is read from the fitted curve at half-maximal effect; % is scaled to controls: 0 for no effect and ±100 for the full control effect
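P. falciparum expressing integrated firefly luciferase grown in erythrocytes (2% hematocrit, 0.05% parasitemia final) with compounds for 96 hours at 37 C, 5% CO2. Growth inhibition read as loss of luminescence after adding luciferase detection reagent.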
Pf growth 48h: Primary qHTS for delayed death inhibitors of the malarial parasite plastid, 48 hour incubation | Potency, µM (series often up to 28.7 µM), inactives show at the top dose activity change, negative = inhibition, actives largely listed as inhibitors | 310,000 compounds, 5.9% hits | AID 504832, 2011 | P. falciparum luciferase growth in erythrocytes, 48 h; also: potency is read from the fitted curve at half-maximal effect; % is scaled to controls: 0 for no effect and ±100 for the full control effect
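Read-out is firefly luciferase luminescence from an integrated reporter in P. falciparum, so falling signal marks reduced parasite growth. Infected erythrocytes were at 2% hematocrit and 0.1% parasitemia (final) in Albumax-supplemented RPMI 1640.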
HCV inhibitor: qHTS Assay for Inhibitors of Hepatitis C Virus (HCV); Huh7.5.1 HCVcc-Cre infection, luciferase reporter, 44 h; Potency, µM (titrated, usually from 41.8 µM), for the others: top-dose activity change, negative = inhibition, usual class: inhibitors; 340,000 compounds, 3.4% hits; AID 651820, 2012; also: potency is read from the fitted curve at half-maximal effect; % is scaled to controls: 0 for no effect and ±100 for the full control effect
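Luciferase read-out (15 sec integration) after a 15 min room-temperature substrate step quantifies HCVcc-Cre infection. Cells, 1,000 per well, had compound added 4 h post-plating, then virus at ~0.5 moi, and were cultured 44 h.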
HCMV antiviral: qHTS Assay for inhibitors of the human cytomegalovirus (HCMV) | HFF cells, HCMV-luciferase reporter, 72 h; hits give low values | activity change, negative = inhibition, % at 57.5 µM | 410,000 compounds, 4.5% hits | AID 1259415, 2018; in the data active = activity change below about -60%; inconclusive = no clear call, values can overlap the other calls; inactive = above about -39%; also: % is scaled to controls: 0 for no effect and ±100 for the full control effect
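Compounds were evaluated in HFFs infected with an HCMV luciferase reporter virus (MOI 1 PFU/cell). Luciferase in lysates collected 72 h post infection served as the replication measure.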
SARS PLpro yeast: qHTS of Yeast-based Assay for SARS-CoV PLP. AID 485353, 2010. Potency, µM (series often up to 32.9 µM), without a hit: at the highest dose activity, positive = growth rescue, hits mostly activators. 330,000 compounds, 0.19% hits. S. cerevisiae expressing SARS-CoV PLpro, growth rescue; calls by dose curve; also: potency is read from the fitted curve at half-maximal effect; 0% is about no effect; nearly all actives have a fitted effect of over 55% in size
Sm TGR block: qHTS Assay for the Inhibitors of Schistosoma Mansoni Peroxiredoxins | Schistosoma mansoni thioredoxin glutathione reductase (TGR), Q962Y6 | purified TGR, DTNB reduction, TNB absorbance 405 nm | Potency, µM (doses to about 114 µM), without a hit: at the highest dose activity change, negative = inhibition, usual class: inhibitors | 360,000 compounds, 3% hits | AID 485364, 2010; also: potency is read from the fitted curve at half-maximal effect; % is scaled to controls: 0 for no effect and ±100 for the full control effect; nearly all actives have a fitted effect of over 60% in size
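TGR 20 nM + NADPH 100 uM (dispensed conc.), cpd preinc 15 min RT; start with NADPH (500 uM addition) then DTNB (15 mM addition). Kinetic TNB absorbance, 405 nm filter. Four-parameter Hill fit across titration.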
Active calls of the source: *; [ ] = remark or other dose. Unless noted, calls follow the shape of the dose curve; as a rule, active = well fitted curve in the direction sought with a large enough effect; inconclusive = small, poorly fitted or top-dose-only effect, or another doubt; inactive = no such curve, though single readings can be large; an effect the other way counts as inactive or inconclusive.

CC(C)OC(=O)C1C(=O)CC(C)(O)C(C(=O)OC(C)C)C1c1cccc([N+](=O)[O-])c1 (stereo not given) was read as Pf growth 96h inconclusive, Pf growth 48h inconclusive, HCV inhibitor 10.1%, HCMV antiviral -30.4, SARS PLpro yeast -3.4% and Sm TGR block -1.3%.
Screening CC(C)C(NS(=O)(=O)c1ccc2c(c1)oc(=O)n2C)C(=O)NCCc1ccc(Cl)cc1 (stereo not given) returned HCMV antiviral 1.7 and Sm TGR block 7.2%.
Screening CCc1nn(-c2ccccc2)c2c1-c1cc(OC)c(OC)cc1C1(N2)C(=O)Nc2ccccc21 (stereo not given) returned Pf growth 96h 2.62µM*, HCV inhibitor inconclusive, HCMV antiviral -10.5, SARS PLpro yeast 3.7% and Sm TGR block 0.0%.
CCOc1ccc(C(=O)Nc2nnc(S(=O)(=O)Nc3ccccc3C)s2)cc1 was read as Pf growth 96h inconclusive, Pf growth 48h 37.9%, HCV inhibitor -4.3%, HCMV antiviral 71.3, SARS PLpro yeast 4.4% and Sm TGR block -0.5%.
Screening Cc1ccc(C)c(OCCC(=O)OCc2csc(CC(=O)Nc3ccccc3C)n2)c1 returned Pf growth 96h inconclusive, Pf growth 48h 11.7µM*, HCV inhibitor 5.1%, HCMV antiviral inconclusive, SARS PLpro yeast -0.2% and Sm TGR block 1.6%.
CCOC(=O)Cc1c(C)nc2c(-c3cccc(Br)c3)cnn2c1C was read as Pf growth 96h inconclusive, Pf growth 48h 2.4%, HCV inhibitor -1.7%, HCMV antiviral -74.9*, SARS PLpro yeast 14.4% and Sm TGR block -21.4%.
COc1ccc(N2CCN(C(=O)c3ccc(CS(=O)c4cccc(Cl)c4)o3)CC2)cc1 (stereo not given) was read as HCMV antiviral -73.1*.
Screening CCOc1ccc(Cn2ccnc2CCl)cc1[N+](=O)[O-] returned Pf growth 96h inconclusive, Pf growth 48h 9.9%, HCV inhibitor 22.5%, HCMV antiviral 9.9, SARS PLpro yeast 2.6% and Sm TGR block 0.3%.
O=C(O)c1cn(-c2ccc(N3CCCC3)c(F)c2)c2c(F)c(F)c(F)cc2c1=O was read as Pf growth 96h 1.7%, Pf growth 48h 19.0%, HCV inhibitor -9.1%, HCMV antiviral -8.9, SARS PLpro yeast 1.8% and Sm TGR block -24.8%.
Screening COc1ccc(NC(=O)/C=C/c2c(Cl)nc3ccccn23)cc1 returned Pf growth 96h -18.6%, Pf growth 48h 0.8%, HCV inhibitor inconclusive, HCMV antiviral -61.8*, SARS PLpro yeast -3.9% and Sm TGR block 0.4%.
`Cc1ccc(S(=O)(=O)NC(=O)c2ccc(-c3ccc(-c4ccccc4)cc3)o2)c(C)c1` gave Pf growth 96h -13.2%, Pf growth 48h -1.1%, HCV inhibitor 12.6%[8.37 µM], SARS PLpro yeast -61.7% and Sm TGR block -22.8%.
Screening O=C(CCNC(=O)c1ccco1)NCc1ccc(F)cc1 returned HCV inhibitor 5.3%, HCMV antiviral -6.1 and SARS PLpro yeast -0.9%.
`O=C(COC(=O)CN1C(=O)C2CC=CCC2C1=O)Nc1cccc([N+](=O)[O-])c1` (stereo not given) gave HCMV antiviral 9.8.
Screening O=C(CSc1nnc2c(n1)[nH]c1ccccc12)OCc1ccccc1 returned Pf growth 96h inconclusive, Pf growth 48h 14.7µM*, HCV inhibitor 21.5%, HCMV antiviral 13.2, SARS PLpro yeast 6.9% and Sm TGR block 8.7%.
Screening CC12CCC(=O)N1C(C(=O)NNC(=O)c1ccccc1Cl)CS2 (stereo not given) returned Pf growth 96h -26.5%, Pf growth 48h 4.2%, HCV inhibitor 3.3%, HCMV antiviral -90.4*, SARS PLpro yeast -6.3% and Sm TGR block -10.0%.
For COC(=O)C(CC(=O)c1ccc(Br)cc1)n1nc(C)cc1C (stereo not given) the results were Pf growth 96h 0.9%, Pf growth 48h -14.6%, HCV inhibitor 8.5%, HCMV antiviral 15.4, SARS PLpro yeast -16.5% and Sm TGR block 3.55µM*.
Cc1ccc(CNC(=S)Nc2ccc(C)c([N+](=O)[O-])c2)cc1 was read as Pf growth 96h -26.2%, Pf growth 48h 4.5%, HCV inhibitor -19.6%, HCMV antiviral 3.9, SARS PLpro yeast 7.4% and Sm TGR block -2.6%.
For COc1cc(S(=O)(=O)NCc2ccncc2)c(OC)cc1C the results were Pf growth 96h 75.8%, Pf growth 48h -5.3%, HCV inhibitor -14.5%, HCMV antiviral -31.5, SARS PLpro yeast 4.5% and Sm TGR block 3.6%.
For O=C1CCN(Cc2ccccc2)C(=S)N1 the results were HCV inhibitor 0.9% and HCMV antiviral -22.1.
For COC(=O)C1=C(c2ccc(OCc3ccccc3)cc2)C[C@@H]2CC[C@H]1N2C(=O)NCc1ccccc1 the results were Pf growth 96h inconclusive, Pf growth 48h 7.38µM*, HCV inhibitor 10µM*, HCMV antiviral -16.6, SARS PLpro yeast 1.4% and Sm TGR block 2.1%.
CNC(=S)Nc1ccc([N+](=O)[O-])c(C)c1 was read as Pf growth 96h 73.3%[5.75 µM], Pf growth 48h 17.9%, HCV inhibitor -11.5%, HCMV antiviral inconclusive, SARS PLpro yeast 0.7% and Sm TGR block 39.8µM*.
Screening Cc1cc(NC(=O)c2cc(-c3cccc(OCC(C)C)c3)nc3ccccc23)no1 returned Pf growth 96h 2.33µM*, Pf growth 48h inconclusive, HCV inhibitor 12.6µM*, HCMV antiviral -5.4, SARS PLpro yeast -3.0% and Sm TGR block -16.5%.
O=C(NCc1ccccc1)C1=C[C@H](c2ccc(Br)cc2)C[C@H](OCc2ccc(CO)cc2)O1 was read as Pf growth 96h 1.65µM*, Pf growth 48h inconclusive, HCV inhibitor -6.4%, HCMV antiviral 26.7, SARS PLpro yeast -3.2% and Sm TGR block -12.6%.
CCCCC1=CC2=C(c3ccco3)C(=O)C(C)(OC(=O)c3ccc(OC)cc3)C(=O)C2=CN1CC(C)C (stereo not given) was read as Pf growth 96h inconclusive, Pf growth 48h 27.0%, HCV inhibitor 15.1%, HCMV antiviral 11.7, SARS PLpro yeast 0.1% and Sm TGR block 14.1µM*.
COc1cccc(-c2cc(C(=O)Nc3ccc4c(c3)OCCO4)c3ccccc3n2)c1 was read as Pf growth 96h 6.57µM*, Pf growth 48h 9.28µM*, HCV inhibitor 0.5%, HCMV antiviral -5.4, SARS PLpro yeast 5.0% and Sm TGR block -12.3%.
FC(F)(F)c1cccnc1Oc1ccc(C2=NCCS2)cc1 was read as Pf growth 96h 2.62µM*, Pf growth 48h inconclusive, HCV inhibitor -26.2%, HCMV antiviral 22.2, SARS PLpro yeast 0.2% and Sm TGR block 10.7%.
For CCOC(=O)C1(Cc2ccccc2)CCN(Cc2ccon2)CC1 the results were Pf growth 96h inconclusive, Pf growth 48h inconclusive, HCV inhibitor -6.3%, HCMV antiviral 0.8, SARS PLpro yeast 0.4% and Sm TGR block 1.9%.
`COC(=O)C1=C(C)N(CCc2ccc(OC)c(OC)c2)C(=O)/C1=C\c1ccc(O)cc1` gave Pf growth 96h -2.5%, Pf growth 48h 11.7µM*, HCV inhibitor -1.1%, HCMV antiviral inconclusive, SARS PLpro yeast -14.1% and Sm TGR block 28.2µM*.

Bioassay records (PubChem BioAssay)
